From PubChem BioAssay (EPA / NIEHS)
Several values for one entry are separate records, joined by “and”; a condition that tells them apart may be missing. Identical values can stand only once. Where a structure was tested more than once in an assay, its records may differ in their call. Activity calls are given as the source filed them. How the source made its calls: active means hit-call score of the fitted dose curve at least 0.9, where 1 is the maximum; inactive means score below 0.9.

The molecules below were run on Tissue plasminogen activator (tPA), PLAT (gene 5327) (assay: BSK_BE3C_tPA: BioMAP Diversity Plus: BE3C Assay for Tissue plasminogen activator (tPA) Biomarker Activity (AID 2283041;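 on outcome: tPA level quantified by ELISA one day after compound addition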)). Conditions: primary human bronchial epithelial cells; actives raise or lower the signal.
Experimental: BSK_BE3C is a cell-based, multiplexed-readout assay that uses bronchial epithelial cell, a human lung primary cell, with measurements taken at 24 hours after chemical dosing in a 96-well plate.BSK_BE3C_tPA is an assay component measured in the BSK_BE3C assay. It measures tPA antibody related to regulation of gene expression using ELISA technology.Data from the assay component BSK_BE3C_tPA was analyzed into 1 assay endpoint. This assay endpoint, BSK_BE3C_tPA, was analyzed with bidirectional fitting relative to DMSO as the negative control and baseline of activity. Using a type of binding reporter, gain or loss-of-signal activity can be used to understand changes in the signaling as they relate to the gene PLAT. Furthermore, this assay endpoint can be referred to as a primary readout, because this assay has produced multiple assay endpoints where this one serves a signaling function. To generalize the intended target to other relatable targets, this assay endpoint is annotated to the protease intended target family, where the subfamily is serine protease.
The levels of cell surface (or secreted, indicated by the prefix "s") biomarker endpoints were measured by ELISA. Overt cytotoxicity to cells in confluent adherent cultures (all systems other than the BT system) was assessed by measuring total protein levels using sulforhodamine B (SRB) staining in parallel cultures at the time of biomarker measurements, indicated as SRB endpoints. For proliferation assays for adherent cell types, individual cell types are cultured at sub-confluence and relative cell numbers quantified by SRB staining at time points optimized for each system (48 h: 3C and CASM3C systems; 72 h: BT and HDF3CGF systems; 96 h: SAg system). SRB was performed by staining cells with 0.1% SRB after fixation with 10% TCA and reading wells at 560 nm.Viability and proliferation of PBMC (T cells) was quantified by Alamar Blue reduction for the SAg and BT systems. For PBMC viability (referred to as PBMC Cytotoxicity within the assay endpoint names), cells were plated (75,000/well in a 96-well plate) and then chemical samples added for 1 h before addition of activators, SEB and TSST-1 (20 ng/mL final concentration each). Cells were incubated for 90 h. Then, Alamar Blue (20 uL/well) (Invitrogen, Cat DAL1100) was added for 6 h, and the plates were read with a fluorescence microplate reader at 546/580 nm (excitation/emission). For PBMC proliferation, cells were plated and activated as above but incubated for only 16 h prior to addition of Alamar Blue. Plates were read after 6 h.
With OCc1ccco1 the outcome was “inactive”.
For C[C@@H]1C[C@@H]([C@H](O)CC2CC(=O)NC(=O)C2)C(=O)[C@@H](C)C1, the AC50 was 2.91 µM (active).
Nc1cccc2ccccc12 was tested, and the outcome was “inactive”.
For Cc1ccccc1N, the outcome was “inactive”.
With COP(=S)(OC)Oc1c(Cl)cc(C)cc1Cl the outcome was “inactive”.
In the case of CN(C)N=O, the outcome is reported as “inactive”.
CC(C)(C)CC(C)(C)c1ccc(O)cc1 was tested, and the AC50 was 13.2 µM (active).
In the case of Nc1ncc([N+](=O)[O-])s1, the outcome is reported as “inactive”.
With Cn1sc(Cl)cc1=O the outcome was “inactive”.
CC(C)(C)c1cc(O)ccc1O was tested, and the outcome was “inactive”.
With CC(=O)[O][Hg][c]1ccccc1 the AC50 was 0.537 µM (active).
With CCCCCCCCC(=O)NCc1ccc(O)c(OC)c1 the outcome was “inactive”.
With ClC1(Cl)C2(Cl)C3(Cl)C4(Cl)C(Cl)(Cl)C5(Cl)C3(Cl)C1(Cl)C5(Cl)C24Cl (stereo not given) the outcome was “inactive”.
C=CC(=O)OCCCCCC(C)C was tested, and the outcome was “inactive”.
CCNc1nc(NC(C)(C)C)nc(SC)n1 was tested, and the outcome was “inactive”.
For ClCC(Cl)CCl, the outcome was “inactive”.
With CCN1CCC2(CC1)COc1cc3c(cc12)N(C(=O)c1ccc(-c2ccc(-c4nnc(C)o4)cc2C)cc1)CC3 the AC50 was 18.7 µM (active).
With CCSC(C)CC1CC(=O)C(C(CC)=NOC/C=C/Cl)=C(O)C1 (stereo not given) the outcome was “inactive”.
In the case of COP(=S)(OC)Oc1ccc(Sc2ccc(OP(=S)(OC)OC)cc2)cc1, the AC50 is reported as 10 µM (active).
In the case of Oc1cccc2cccnc12, the AC50 is reported as 2.07 µM (active).
For O=S(=O)(c1ccc(Cl)cc1)c1ccc(Cl)cc1, the outcome was “inactive”.
For CC(=O)OC(c1ccccc1)C(Cl)(Cl)Cl (stereo not given), the outcome was “inactive”.
In the case of COc1cc(OC)nc(NC(=O)NS(=O)(=O)c2ncccc2C(=O)N(C)C)n1, the outcome is reported as “inactive”.
In the case of ClC(Cl)=C(Cl)C(Cl)=C(Cl)Cl, the outcome is reported as “inactive”.
With Oc1c(I)cc(I)cc1I the AC50 was 3.34 µM (active).
For O=C(O)CCC(F)(C(F)(F)F)C(F)(F)F, the outcome was “inactive”.
O=C(O)C(F)(F)C(F)(F)C(F)(F)C(F)(F)C(F)(F)C(F)(F)F was tested, and the outcome was “inactive”.
In the case of COC(=O)Cc1ccccc1, the outcome is reported as “inactive”.
For ClC1=C(Cl)[C@]2(Cl)[C@H]3[C@H]([C@H]4C=C[C@H]3C4)[C@@]1(Cl)C2(Cl)Cl, the outcome was “inactive”.
In the case of Oc1ccc(-c2ccccc2)cc1, the outcome is reported as “inactive”.
With O=[N+]([O-])c1ccc2c3c(cccc13)CC2 the outcome was “inactive”.
For CC(C)CCCCCCOC(=O)c1ccccc1C(=O)OCCCCCCC(C)C, the outcome was “inactive”.
For O=Cc1cccc(Oc2ccccc2)c1, the outcome was “inactive”.
For CCC(C)(C)c1ccc(O)c(C(C)(C)CC)c1, the AC50 was 26.6 µM (active).
With CCOP(=S)(OCC)Oc1nc(Cl)c(Cl)cc1Cl the outcome was “inactive”.
O=C(OC1CCCCC1)c1ccccc1C(=O)OC1CCCCC1 was tested, and the AC50 was 8.39 µM (active).
O=C(O)C(F)(F)C(F)(F)C(F)(F)C(F)(F)C(F)(F)C(F)(F)C(F)(F)C(F)(F)C(F)(F)C(F)(F)F was tested, and the outcome was “inactive” and the AC50 was 7.65 µM (active) and 5.33 µM (active).
For CC(C)c1ccc(CO)cc1, the outcome was “inactive”.
In the case of C(=NC1CCCCC1)=NC1CCCCC1, the outcome is reported as “inactive”.
